This passage reports Potency results from PubChem BioAssay AID2783 (National Center for Advancing Translational Sciences (NCATS), 2010).

The test concerns the target Histone-lysine N-methyltransferase 2A (Homo sapiens) (UniProt Q03164). Kind of test: Confirmation of Inhibitors Targeting the Menin-MLL Interaction in MLL Related Leukemias: Competition With Fluorescein Labeled MLL-derived Peptide. As to conditions: Fluorescence polarization, fluorescein-MLL peptide displacement from menin. A general note: In fluorescence polarisation assays a small probe gives low polarisation when free and higher when bound to something large.

Results filed as inconclusive are left out. Active and inactive are the calls of the source. Calls come from the whole dose curve; as a rule, active = well fitted inhibition curve with a large enough effect in the polarisation, with a control signal flat (not every such curve was filed as active); inconclusive = small, poorly fitted or top-dose-only effect, or effect the other way, or a change in a side signal; inactive = no such curve, though single readings can be large or run the other way; the % refers to the polarisation.
Potency is the fitted concentration of half-maximal effect.

Histone-lysine N-methyltransferase 2A (Homo sapiens), sequence (Q03164 whole entry, looked up): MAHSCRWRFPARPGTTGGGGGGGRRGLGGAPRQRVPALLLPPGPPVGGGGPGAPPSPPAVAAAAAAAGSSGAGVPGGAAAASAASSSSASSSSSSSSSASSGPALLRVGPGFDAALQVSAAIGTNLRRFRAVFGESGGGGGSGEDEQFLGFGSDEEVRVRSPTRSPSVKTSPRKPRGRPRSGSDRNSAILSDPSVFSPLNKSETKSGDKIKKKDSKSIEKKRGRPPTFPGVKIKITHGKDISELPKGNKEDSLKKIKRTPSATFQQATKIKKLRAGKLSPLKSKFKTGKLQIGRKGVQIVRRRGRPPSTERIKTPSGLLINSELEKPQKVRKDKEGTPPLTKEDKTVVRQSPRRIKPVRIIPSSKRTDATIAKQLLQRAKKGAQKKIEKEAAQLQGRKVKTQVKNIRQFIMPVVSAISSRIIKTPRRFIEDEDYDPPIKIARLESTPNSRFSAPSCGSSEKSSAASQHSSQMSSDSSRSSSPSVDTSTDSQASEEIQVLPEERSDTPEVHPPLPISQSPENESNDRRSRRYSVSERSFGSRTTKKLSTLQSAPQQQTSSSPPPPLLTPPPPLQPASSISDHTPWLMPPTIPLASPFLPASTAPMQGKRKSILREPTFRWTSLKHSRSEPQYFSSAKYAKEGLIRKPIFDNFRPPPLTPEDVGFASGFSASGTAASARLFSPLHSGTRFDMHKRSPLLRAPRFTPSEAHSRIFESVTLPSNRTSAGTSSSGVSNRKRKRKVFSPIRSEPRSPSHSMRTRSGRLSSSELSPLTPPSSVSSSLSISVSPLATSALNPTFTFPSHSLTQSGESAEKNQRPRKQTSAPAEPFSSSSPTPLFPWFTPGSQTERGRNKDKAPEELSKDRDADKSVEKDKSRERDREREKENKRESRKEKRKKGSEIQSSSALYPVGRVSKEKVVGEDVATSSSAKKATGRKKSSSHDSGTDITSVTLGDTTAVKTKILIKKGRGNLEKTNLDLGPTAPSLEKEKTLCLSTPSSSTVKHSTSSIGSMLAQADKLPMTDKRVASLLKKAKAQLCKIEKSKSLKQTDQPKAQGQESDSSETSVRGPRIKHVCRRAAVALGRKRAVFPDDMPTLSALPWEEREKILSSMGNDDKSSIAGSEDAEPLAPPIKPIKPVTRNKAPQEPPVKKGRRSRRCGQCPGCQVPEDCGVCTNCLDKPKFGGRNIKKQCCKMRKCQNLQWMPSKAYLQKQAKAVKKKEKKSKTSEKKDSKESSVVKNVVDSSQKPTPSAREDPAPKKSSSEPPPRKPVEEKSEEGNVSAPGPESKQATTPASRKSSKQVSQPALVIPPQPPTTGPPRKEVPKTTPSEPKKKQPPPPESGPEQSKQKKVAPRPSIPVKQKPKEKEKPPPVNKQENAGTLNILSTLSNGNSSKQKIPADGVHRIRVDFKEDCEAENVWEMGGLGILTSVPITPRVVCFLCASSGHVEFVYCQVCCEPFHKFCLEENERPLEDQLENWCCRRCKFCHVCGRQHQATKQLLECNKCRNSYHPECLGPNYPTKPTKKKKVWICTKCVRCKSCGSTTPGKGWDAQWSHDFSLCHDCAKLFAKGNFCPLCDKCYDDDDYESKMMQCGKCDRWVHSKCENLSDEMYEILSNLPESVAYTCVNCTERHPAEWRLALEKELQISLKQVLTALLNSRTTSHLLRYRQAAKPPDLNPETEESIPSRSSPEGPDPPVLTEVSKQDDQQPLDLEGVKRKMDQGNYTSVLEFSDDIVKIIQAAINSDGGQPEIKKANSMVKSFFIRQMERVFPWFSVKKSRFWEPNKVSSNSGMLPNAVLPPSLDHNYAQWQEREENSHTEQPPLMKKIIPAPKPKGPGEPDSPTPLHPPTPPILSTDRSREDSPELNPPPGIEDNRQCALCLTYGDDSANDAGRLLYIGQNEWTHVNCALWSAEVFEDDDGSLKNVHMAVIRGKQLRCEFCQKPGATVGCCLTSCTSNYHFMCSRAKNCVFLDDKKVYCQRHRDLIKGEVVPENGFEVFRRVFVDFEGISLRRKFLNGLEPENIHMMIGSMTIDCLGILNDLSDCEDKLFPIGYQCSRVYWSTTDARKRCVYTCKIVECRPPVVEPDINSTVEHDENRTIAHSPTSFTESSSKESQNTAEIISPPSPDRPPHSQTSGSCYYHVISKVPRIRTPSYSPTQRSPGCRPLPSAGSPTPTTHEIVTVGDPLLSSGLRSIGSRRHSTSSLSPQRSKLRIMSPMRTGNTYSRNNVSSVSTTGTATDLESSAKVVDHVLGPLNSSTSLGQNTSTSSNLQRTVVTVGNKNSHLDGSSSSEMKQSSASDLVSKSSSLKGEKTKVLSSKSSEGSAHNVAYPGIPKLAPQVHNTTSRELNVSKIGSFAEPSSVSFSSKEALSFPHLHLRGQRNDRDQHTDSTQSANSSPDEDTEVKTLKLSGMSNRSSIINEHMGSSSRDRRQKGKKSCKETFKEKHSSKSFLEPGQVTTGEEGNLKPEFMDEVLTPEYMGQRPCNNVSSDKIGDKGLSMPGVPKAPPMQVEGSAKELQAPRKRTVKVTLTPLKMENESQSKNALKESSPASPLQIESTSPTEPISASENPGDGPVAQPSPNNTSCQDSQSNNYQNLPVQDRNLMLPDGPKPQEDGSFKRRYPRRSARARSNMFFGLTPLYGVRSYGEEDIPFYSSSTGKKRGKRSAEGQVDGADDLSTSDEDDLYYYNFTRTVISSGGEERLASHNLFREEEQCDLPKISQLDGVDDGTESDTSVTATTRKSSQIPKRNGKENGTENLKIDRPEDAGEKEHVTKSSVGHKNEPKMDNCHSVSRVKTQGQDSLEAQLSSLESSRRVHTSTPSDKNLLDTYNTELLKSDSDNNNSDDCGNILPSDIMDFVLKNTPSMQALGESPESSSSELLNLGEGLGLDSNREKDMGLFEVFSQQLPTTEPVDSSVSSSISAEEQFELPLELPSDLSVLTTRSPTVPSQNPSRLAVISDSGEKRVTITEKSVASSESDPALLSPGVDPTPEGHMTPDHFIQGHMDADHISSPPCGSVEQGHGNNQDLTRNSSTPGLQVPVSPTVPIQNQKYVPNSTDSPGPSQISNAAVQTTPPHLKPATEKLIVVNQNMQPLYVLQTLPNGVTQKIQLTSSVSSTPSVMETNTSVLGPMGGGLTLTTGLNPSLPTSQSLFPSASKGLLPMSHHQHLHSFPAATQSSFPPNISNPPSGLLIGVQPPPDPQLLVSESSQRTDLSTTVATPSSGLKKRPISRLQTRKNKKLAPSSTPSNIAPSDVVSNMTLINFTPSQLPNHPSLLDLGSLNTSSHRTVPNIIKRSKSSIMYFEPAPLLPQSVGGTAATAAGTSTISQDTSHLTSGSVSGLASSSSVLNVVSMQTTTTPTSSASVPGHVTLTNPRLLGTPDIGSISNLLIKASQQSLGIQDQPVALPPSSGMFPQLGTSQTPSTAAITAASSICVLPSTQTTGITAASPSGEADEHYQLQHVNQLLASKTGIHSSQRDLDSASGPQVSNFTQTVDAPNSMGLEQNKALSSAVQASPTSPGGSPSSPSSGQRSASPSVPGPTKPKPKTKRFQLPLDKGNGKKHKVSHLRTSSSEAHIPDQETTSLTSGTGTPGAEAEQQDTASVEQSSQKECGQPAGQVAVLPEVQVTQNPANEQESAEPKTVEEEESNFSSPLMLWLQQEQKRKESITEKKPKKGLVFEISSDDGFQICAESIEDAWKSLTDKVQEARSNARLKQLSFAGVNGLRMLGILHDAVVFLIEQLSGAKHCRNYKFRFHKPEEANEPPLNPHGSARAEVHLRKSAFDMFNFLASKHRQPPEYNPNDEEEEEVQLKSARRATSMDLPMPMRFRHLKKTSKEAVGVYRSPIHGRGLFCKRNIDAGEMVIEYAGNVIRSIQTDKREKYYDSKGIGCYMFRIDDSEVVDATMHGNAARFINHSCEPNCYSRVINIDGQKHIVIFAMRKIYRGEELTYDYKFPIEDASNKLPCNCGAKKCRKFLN

With `c1cc2cc(c1)C[n+]1ccc(c3ccccc31)NCc1ccc(cc1)CNc1cc[n+](c3ccccc13)C2`, the Potency is 126 µM (active).
